Structures are written as SMILES. Where “and” joins values, the source holds several entries; their conditions need not be identical. Equal entries are not always repeated. Records with an inconclusive call do not appear. Entries that show only a call come without a potency. A structure can be active in one record and inactive in another. Calls of active or inactive are those of the source. Calls come from the whole dose curve; as a rule, active = well fitted cell-killing curve with a large enough effect in the repeat runs; inconclusive = weak or mixed curves; inactive = no such curve, though single readings can be large or run the other way.
Potency is the fitted concentration of half-maximal effect.

The nature of this test: qHTS assay for identifying genotoxic compounds that show differential cytotoxicity against isogenic chicken DT40 cell lines with known DNA damage response pathways - Rad54/Ku70 mutant cell line (AID 743015). Note: nearly all actives have a fitted effect of over 60% in size. The following applies: DT40 Rad54/Ku70 mutant viability, CellTiter-Glo, 40 h; series mostly up to 66.8 µM. An excerpt: National Center for Advancing Translational Sciences [NCATS]
NIH Chemical Genomics Center [NCGC]
U.S. Environmental Protection Agency [EPA]
National Institutes of Environmental Health Sciences [NIEHS]
National Toxicology Program [NTP]
U.S. Food and Drug Administration [FDA]
DNA repair pathways play a critical role in cellular homeostasis by repairing DNA damage induced by endogenous processes and xenobiotics. Isogenic chicken DT40 cell lines deficient in different DNA repair pathways can be used to identify genotoxic compounds and aid in characterizing the nature of the DNA damage induced. Two DNA repair-deficient cell lines with disrupted genes, Rad54/Ku70 or Rev3, were used to screen the Tox21 10K compound library. Possible genotoxicity was based on the presence of a significant increase in cytotoxicity in one or more of the DNA repair-deficient cell lines compared to that observed in the parental DNA repair-proficient cell line. CellTiter Glo viability assay (Promega, Madison, WI) was used to measure cell viability in these cells after compound treatment. This assay includes the data from the Rad54/Ku70 mutant cell line.
Tox21 Assay Protocol Summary:
300 DT40 mutant cells in 5 uL/well were dispensed into white, solid-bottom 1536-well plates using a Multidrop Combi (ThermoFisher Scientific, Waltham, MA) dispenser. After the assay plates were incubated at 37 C/5% CO2 for approximately 0.5 hour, 23 nL of compounds dissolved in DMSO, positive controls or DMSO only was transferred into the assay plate by a pintool work station (Kalypsys, San Diego, CA). The assay plates were incubated at 37 C/5% CO2 for 40 hours. After 5 uL per well of CellTiter-Glo reagent was added into each well of the assay plates, the plates were incubated for 30 min at room temperature and the luminescence intensity of the plates was measured using a ViewLux (PerkinElmer, Shelton, CT) plate reader.
Regarding `O=C1CCCCCCCCCCCCCCCO1`, the Potency result is “inactive”.
As for `CC1(C)[C@@H](O)CC[C@]2(C)[C@H]3C(=O)C=C4[C@@H]5C[C@@](C)(C(=O)O)CC[C@]5(C)CC[C@@]4(C)[C@]3(C)CC[C@@H]12`, the figure is 2.37 µM (active) and inactive.
In the case of `CCn1c2ccccc2c2cc([N+](=O)[O-])ccc21`, the Potency is 54.5 µM (active).
With `CN1CCN2c3ccccc3Cc3ccccc3C2C1` (stereo not given), the Potency is 21.1 µM (active).
As for `COC(=O)Nc1nc2ccc(C(=O)c3ccccc3)cc2[nH]1`, the Potency was 0.403 µM (active).
Next, `O=c1[nH]c2ccccc2n1CCCN1CCN(C(c2ccccc2)c2ccccc2)CC1`: 8.41 µM (active).
Next, `O=C(O)c1cc(-c2ccc(F)cc2F)ccc1O`: “inactive”; `CCCCCCCCCCCCOC(=O)c1ccc(O)cc1`: “inactive”; `CCCCCCCCCCCCCC[N+](C)(C)C`: 376 nM (active) and 469 nM (active) and 217 nM (active).
Next, `C#C[C@]1(O)CC[C@H]2[C@@H]3[C@H](C)CC4=C(CCC(=O)C4)[C@H]3CC[C@@]21C`: 21.1 µM (active).
For `COc1cc(/C=C/c2ccccc2)oc(=O)c1`, the Potency result is “inactive”.
As for `Nc1ccc(Oc2ccc(Cl)cc2)cc1`, the figure is 59.8 µM (active); as for `ClCCl`, “inactive”; as for `Cc1cc(-n2nc3ccc(Cl)cc3n2)c(O)c(C(C)(C)C)c1`, “inactive”.
Consider `O=[N+]([O-])c1ccc(O)cc1C(F)(F)F`, for which the Potency is 21.7 µM (active).
Next, `Nc1ccc(C(=O)O)c(O)c1`: “inactive”; `NC(=S)NC(N)=S`: 68.6 µM (active); `CCC(C)(CCC(C)C)C(=O)[O][Sn]([CH3])([CH3])[O]C(=O)C(C)(CC)CCC(C)C` (stereo not given): “inactive”.
As for `O=C(O)c1cc(N=Nc2ccc([N+](=O)[O-])cc2)ccc1O`, the entry is “inactive”; as for `O=C(/C=C/c1ccc(O)c(O)c1)O[C@@H](C(=O)O)[C@@H](OC(=O)/C=C/c1ccc(O)c(O)c1)C(=O)O`, “inactive”.
As for `CC(C(=O)O)c1ccc2c(c1)[nH]c1ccc(Cl)cc12` (stereo not given), the entry is “inactive”; as for `Nc1nc(-c2ccccc2)cs1`, “inactive”.
Regarding `Oc1ccccc1O`, the Potency is 12.3 µM (active) and 27.3 µM (active).
As for `Clc1sc(Cl)c(Cl)c1Cl`, the Potency result was “inactive”.
Turning to `Cc1c(C)c2c(c(C)c1OC(=O)c1cccnc1)CC[C@@](C)(CCC[C@H](C)CCC[C@H](C)CCCC(C)C)O2`, the Potency entry was “inactive”.
For `OC[C@H]1O[C@H](O[C@H]2O[C@H](CO)[C@@H](O)[C@H](O)[C@H]2O)[C@H](O)[C@@H](O)[C@@H]1O`, the Potency result was “inactive”.
As for `COC(C)=O`, the entry is “inactive”.
Next, `Oc1c(I)cc(Cl)c2cccnc12`: 16.8 µM (active) and 19.3 µM (active).
Next, `Cc1c(F)c(N2CCNC(C)C2)cc2c1c(=O)c(C(=O)O)cn2C1CC1` (stereo not given): “inactive”; `CCCCC(CC)CN1CN(CC(CC)CCCC)CC(C)(N)C1` (stereo not given): 8.04 µM (active); `O=C(O)c1ccc2cc(C(=O)O)ccc2c1`: “inactive”.
For the compound `O=C(O)Cc1ccccc1Nc1c(Cl)cccc1Cl`, the Potency entry was “inactive and 68.6 µM (active)”.
Next, `Cc1ccc(C)cc1`: “inactive”; `CC1(C)CC(O)CC(C)(C)N1`: “inactive”.
Regarding `CCCCCC/C=C\CCCCCCCC(=O)O`, the Potency result is “inactive”.
As for `O=C(c1ccc(O)c(O)c1)c1ccc(O)cc1O`, the figure is 8.62 µM (active); as for `C=CC(=O)Nc1cc2c(Nc3ccc(F)c(Cl)c3)ncnc2cc1OCCCN1CCOCC1`, 5.96 µM (active); as for `Cc1cc(C(C)(C)C)cc(C)c1CC1=NCCN1`, “inactive”.
As for `CCCCOC(=O)CC`, the entry is “inactive”; as for `CCC(CC)C(C)CCOC(C)=O` (stereo not given), “inactive”.

The record behind these values is PubChem BioAssay (Tox21).
